Active and inactive are the calls of the source. The calls were made as follows: active = hit-call score of the fitted dose curve at least 0.9, where 1 is the maximum; inactive = score below 0.9.

The assay in a line: CCTE_Shafer_MEA_acute_burst_percentage_std: CCTE's Neural Acute Assay for Standard Deviation of Burst Percentage, Shafer Lab (AID 2284018).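 Also: fitted in the negative direction so actives lower burst percentage SD.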 Here is the method:
CCTE_Shafer_MEA_acute assay is conducted using Axion Biosystems 48 well microelectrode array (MEA) plates and Maestro recording system. Each well of the MEA plate contains a grid of 16 microelectrodes embedded in the culture surface. Electrically active cells, such as neurons, can be cultured over the electrodes, and electrical activity in these cells can be recorded extracellularly. The spontaneous firing of neurons is captured from each electrode on a microsecond timescale providing both temporally and spatially precise data. […] The CCTE_Shafer_MEA_acute assay uses primary cultures of rat cortical neurons. As these cultures mature over time, neural networks develop functional activity and form cohesive networks in which electrical activity can be highly coordinated. Baseline 40-minute recordings are made on days post-plating 13 or 15, followed by a secondary 40-minute recording after chemical exposure.CCTE_Shafer_MEA_acute_burst_percentage_std is a component of the CCTE_Shafer_MEA_acute assay. It measures the percentage of spikes (action potential firing) in a single-electrode burst (temporally-clustered groups of spikes) as the number of spikes in bursts divided by the total number of spikes during a recording in a microelectrode array (MEA) using Axion Biosystems Maestro 768 channel amplifier with the AxIS adaptive spike detector. The standard deviation of the burst percentages across electrodes is calculated to report a well-level value. The recordings before and after chemical treatment are used to calculate a percent change in the standard deviation of the burst percentage in each well.Data from the assay component CCTE_Shafer_MEA_acute_burst_percentage_std was analyzed into 1 assay endpoint. This assay endpoint, CCTE_Shafer_MEA_acute_burst_percentage_std, was analyzed in the negative analysis fitting direction relative to DMSO as the negative control and baseline of activity. Using a type of functional reporter, gain or loss-of-signal activity can be used to understand electrical activity.
Spontaneous activity in the cortical cultures was recorded using an Axion Biosystems Maestro 768 channel amplifier and Axion Integrated Studios (AxIS) v1.8 (or later) software. The amplifier recorded from all channels simultaneously (gain = 1200 x; sampling rate = 12.5 kHz/channel): raw signals were filtered with a Butterworth band-pass filter (300-5000 Hz), which filters out slower local field potentials leaving only fast potentials, i.e., "spikes", arising from extracellular currents associated with action potentials (Pine 2006; Wheeler and Nam 2011). On-line spike detection of filtered signals was conducted with the AxIS adaptive spike detector, using a threshold of 8x the root mean squared (rms) noise on each channel. Any electrodes with rms noise levels greater than 5 uV were grounded (e.g., no data were recorded). Once grounded, an electrode was grounded for the duration of the experiment. All recordings were conducted at 37 C. Wells were deemed usable if on the day of the exposure >/= 10 electrodes were active (defined as >/= 5 spikes/min). On DIV 13 or 15, a minimum of three wells from one cortical culture preparation were treated with each compound (0.03-40 uM). Prior to recording baseline activity, each mwMEA plate was placed in the Maestro at 37 C and allowed to sit for 20 min while firing rates stabilized. Baseline activity (40 min) was recorded before the addition of each compound. An additional 40 min of spontaneous activity was recorded in the presence of each compound. Changes in network parameters relative to baseline were assessed following compound treatment.
As for `CCC(C)(c1ccc(O)cc1)c1ccc(O)cc1`, the outcome was inactive.

In the case of `O=C(N[C@H]1CN2CCC1CC2)c1cc2ccoc2cn1`, the compound was called inactive.

On to `Oc1ccc(C(c2ccc(O)cc2)(C(F)(F)F)C(F)(F)F)cc1`, for which the result was inactive.

As to `CN(C)CCO`, the call was inactive.

Regarding `ClC1=C(Cl)[C@]2(Cl)[C@@H]3[C@@H]4C[C@@H]([C@H]5O[C@@H]45)[C@@H]3[C@@]1(Cl)C2(Cl)Cl`, the call was inactive.

As to `CO/C=C(/C(=O)OC)c1ccccc1COc1cccc(C(F)(F)F)n1`, the compound was classed as inactive.

Regarding `CCC(C)(CC)c1cc(NC(=O)c2c(OC)cccc2OC)on1`, the compound was called inactive.

Turning to `Nc1ccc(-c2ccc(N)cc2)cc1`, the result was inactive.

Take `CCSC(=O)N(CC)C1CCCCC1`: the call was inactive.

With `C=CC(N)=O`, the compound was called inactive.

As for `c1ccc(-c2ccccc2)cc1`, the compound was classed as inactive.

Turning to `COc1ccc(O)c(C(C)(C)C)c1`, the call was inactive.

As to `ClC1=C(Cl)[C@]2(Cl)[C@@H]3[C@@H](Cl)[C@H]4O[C@H]4[C@@H]3C1(Cl)C2(Cl)Cl`, the result was inactive.

As to `CCCN(CCC)N=O`, the outcome was inactive.

Regarding `O=C(NC(=O)c1c(F)cccc1F)Nc1cc(Cl)c(OC(F)(F)C(F)F)c(Cl)c1`, the outcome was inactive.

As for `CC#Cc1cc(C)nc(Nc2ccccc2)n1`, the AC50 (usually the midpoint of the concentration-response curve, whichever way the signal moves) was 4.1 µM (active).

For `CC(c1ccc(O)cc1)(c1ccc(O)cc1)c1ccc(O)cc1`, the AC50 is 32.9 µM (active).

As for `CCCCCCCCCC[N+](C)(C)CCCCCCCCCC`, the AC50 is 20 µM (active).

`ClC(Cl)=C(c1ccc(Cl)cc1)c1ccc(Cl)cc1`: the compound was called inactive.

Turning to `COS(=O)(=O)OC`, the result was inactive.

Turning to `CC(C)C(=O)OCC(C)(C)C(OC(=O)C(C)C)C(C)C` (stereo unspecified), the call was inactive.

Regarding `CCC(C)c1cc([N+](=O)[O-])cc([N+](=O)[O-])c1O` (stereo unspecified), the compound was called inactive.

As for `ClC1=C(Cl)[C@]2(Cl)[C@@H]3[C@H]4C[C@H]([C@@H]5O[C@H]45)[C@@H]3[C@@]1(Cl)C2(Cl)Cl`, the compound was classed as inactive.

For `CCCCCCCCCc1ccc(O)cc1`, the AC50 is 33.7 µM (active).

On to `Clc1ccc(C(Cl)(Cl)Cl)cc1`, for which the call was inactive.

In the case of `O=C(O)C(F)(F)C(F)(F)C(F)(F)C(F)(F)C(F)(F)F`, the outcome was inactive.

These data come from PubChem BioAssay (EPA / NIEHS).
